For one test, the system named is RARb homodimer (NR concentration 270 nM). Description: PBM binding z-score (relative to random genomic background probes); higher = stronger binding; sequences stand for … in GC…GCGATTGACAGCGTAGAATGAAGG
A digest of the protocol: (§1)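 Probes were double-stranded and carried 34-nt variable regions with direct-repeat seeds, single-nucleotide variants, half-site ablations and random human genomic background sequences, printed on custom Agilent 4×180K protein-binding microarrays. Arrays were incubated 1 h with ligand-free nuclear receptor dimers in PBS pH 7.4, 2% milk, 0.02% Triton X-100, 1 mM DTT, 0.2 mg/mL BSA and 0.4 mg/ml salmon testes DNA. Antibodies against each partner (one per run) detected binding, and scanned fluorescence was regression-normalized. Binding z-scores use the random background probes as reference.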
In turn, CCTGCTAGGGCAATGGTCAGCTAAAGCAGCTCGC showed a PBM binding z-score of 0.431.

The sequence ATCGAAAGGTCGTGAGGTGAGTCTACAGAAAGGC displayed a PBM binding z-score of 3.17.

CCTAGCACGCCAGGGTCACTCAAGCATTTCGCTT gave a PBM binding z-score of 2.65.

TCATATAAGTAAAAGGTGAAAGTCGGTGTGGTAA came in with a PBM binding z-score of 1.85.

AGTCAAAGTTCATCTAGGCAACGTAAGATATGCT returned a PBM binding z-score of 3.91.

As for ACTATTAGTTGACTTAGGGCAACCCATACGACGC, the PBM binding z-score is 1.13.

With CCTCGGTGGACAACAGGAGGTCAGAGCTGCCAGA, the PBM binding z-score is 2.99.

As for CGAACTAGGTCAGGGACAGTGAATCTCCGCACGC, the PBM binding z-score was 2.17.

With TCGAGTAGGTTAGACGGGGCATTCAGCCAACATA, the PBM binding z-score was determined as 0.538.

In the case of CCTTACGGGTCACCGACAGGTTATAGCATTTGGA, the PBM binding z-score came to 3.79.

Sequence GCTGCTAGGTCAACTGATGTTCAGCTAAAGCTCG came in with a PBM binding z-score of 3.45.

In the case of TCTTATAGGTAAAAGGTGAAAGTCGGTGTGGTAA, the PBM binding z-score stood at 1.91.

The sequence ACTAGCAGGCCAAGTCTGGGTCACTCAAACAAAG showed a PBM binding z-score of 2.36.

The sequence ATCTCTAGGAAAAGATAGTTCAGTGAATGCAAAT yielded a PBM binding z-score of 0.679.

As for ACTAGCAGGCCAAGTTTGGGTCACTCAGACAAAG, the PBM binding z-score was found to be 2.13.

Sequence AACTCTAGGTAAAGATAGTTCAGTGAATGCAAAT gave a PBM binding z-score of 1.06.

Take GCTAGCAGGCCATTTGGTTCACTCAATGACGGGC: the PBM binding z-score is -0.301.

ATCGAAAGGCCGACGAGGTGAGTATACACCGTTT returned a PBM binding z-score of 0.596.

Consider TCTGTTAGTTGAAGGGCAACCGACGAGTCCGTTT, for which the PBM binding z-score came to 1.22.

As to CCTACTGGGCCACGAAACGTCATTGATTCAGTGA, the PBM binding z-score was -0.373.

In turn, TCGAGTAGGTTAGGGGCATGCAGAATGGCGTCGA came in with a PBM binding z-score of 1.07.

CCTACTGGGCCAAAGCTCATTGATTCCAATGCTC displayed a PBM binding z-score of -0.417.

On to TCTTGTAGAGCAACAGGAGGTTAAGAAAGATCGA, for which the PBM binding z-score was 0.136.

Take TCTTGTAGATCAAGCAGGTTAAGGAAGCCTGAGT: the PBM binding z-score is 0.203.

Consider CCTAGCAGGCCAATCTGGGTCACTAAAGGCTTGA, for which the PBM binding z-score turned out to be 2.01.

Consider CCTTACGGGTCACTCCAGATTATAGCATCGGAGT, for which the PBM binding z-score amounted to 2.58.

For the sequence CGTCCAAGGTCAAGGTCAGTTAAAGAGACTCGAA, the PBM binding z-score was determined as 5.26.

Take CCTGCTGGGCCAAGGTCATTGATCAGTCAAAGCA: the PBM binding z-score came to 3.19.

The sequence TCGAGTAGGTTACCAATGGGGCAGTCAGCTTTCT yielded a PBM binding z-score of 0.628.

As for AGTCTAAGTTCACTAGGTAACGTAAGATTCAGCT, the PBM binding z-score turned out to be 2.21.

The sequence CAAACTAGGTGACGAAAGGTCAAAGTCGAATGAC showed a PBM binding z-score of 4.9.

CCTTGTTGGTCAGGAGGTCACACACCGGATATGA came in with a PBM binding z-score of 4.42.

ATCTCTAGGTAACAAGTCCAGTGAAAGAGAGGAC: the PBM binding z-score is 0.709.

For the sequence GCTAGTTGGTCAGTAAAAGGTCACACATCGGTCG, the PBM binding z-score was found to be 5.17.

GGAACGAGGGCGTTCGAGTTGATAGCATGGCGAT: the PBM binding z-score was -0.589.

On to CTACCAAGGTGAACAACGTCGTTGATTACTATTC, for which the PBM binding z-score was found to be 0.607.

Take CGAACTAGGTCAGAACAGGACAGTGGAGGATGAT: the PBM binding z-score was 2.31.

As for GCTGCTAGGTCTACTGATGGTCAGCTAAAGCTCG, the PBM binding z-score was -0.175.

In turn, CAAACTAGGTCATGGTCAAAGTCGGTTTGTGCCA showed a PBM binding z-score of 3.44.

As to ATCGAAAGGCCGTGAGGTGAGTATACAGAAAGGC, the PBM binding z-score was 0.911.

Another test relates to RARg:RXRa (NR concentration 270 nM, RXRa partner concentration 90 nM). Described as above. The method in brief:
as §1
As for CCTGCTAGGGCAATGGTCAGCTAAAGCAGCTCGC, the PBM binding z-score was 0.176.

With ATCGAAAGGTCGTGAGGTGAGTCTACAGAAAGGC, the PBM binding z-score was determined as 4.64.

As for CCTAGCACGCCAGGGTCACTCAAGCATTTCGCTT, the PBM binding z-score was determined as 2.94.

In turn, TCATATAAGTAAAAGGTGAAAGTCGGTGTGGTAA registered a PBM binding z-score of 1.3.

The sequence AGTCAAAGTTCATCTAGGCAACGTAAGATATGCT returned a PBM binding z-score of 5.49.

Turning to ACTATTAGTTGACTTAGGGCAACCCATACGACGC, the PBM binding z-score came to 0.747.

The sequence CCTCGGTGGACAACAGGAGGTCAGAGCTGCCAGA showed a PBM binding z-score of 2.06.

In the case of CGAACTAGGTCAGGGACAGTGAATCTCCGCACGC, the PBM binding z-score turned out to be 2.92.

The sequence TCGAGTAGGTTAGACGGGGCATTCAGCCAACATA gave a PBM binding z-score of 0.307.

CCTTACGGGTCACCGACAGGTTATAGCATTTGGA yielded a PBM binding z-score of 6.61.

With GCTGCTAGGTCAACTGATGTTCAGCTAAAGCTCG, the PBM binding z-score is 4.37.

For TCTTATAGGTAAAAGGTGAAAGTCGGTGTGGTAA, the PBM binding z-score turned out to be 2.24.

For ACTAGCAGGCCAAGTCTGGGTCACTCAAACAAAG, the PBM binding z-score came to 2.25.

Sequence ATCTCTAGGAAAAGATAGTTCAGTGAATGCAAAT returned a PBM binding z-score of 0.447.

In turn, ACTAGCAGGCCAAGTTTGGGTCACTCAGACAAAG displayed a PBM binding z-score of 2.11.

AACTCTAGGTAAAGATAGTTCAGTGAATGCAAAT gave a PBM binding z-score of 0.458.

As for GCTAGCAGGCCATTTGGTTCACTCAATGACGGGC, the PBM binding z-score was -0.115.

ATCGAAAGGCCGACGAGGTGAGTATACACCGTTT gave a PBM binding z-score of 0.783.

As for TCTGTTAGTTGAAGGGCAACCGACGAGTCCGTTT, the PBM binding z-score amounted to 0.835.

CCTACTGGGCCACGAAACGTCATTGATTCAGTGA displayed a PBM binding z-score of -0.321.

As to TCGAGTAGGTTAGGGGCATGCAGAATGGCGTCGA, the PBM binding z-score was 0.351.

Sequence CCTACTGGGCCAAAGCTCATTGATTCCAATGCTC returned a PBM binding z-score of -0.161.

In turn, TCTTGTAGAGCAACAGGAGGTTAAGAAAGATCGA came in with a PBM binding z-score of 0.269.

As for TCTTGTAGATCAAGCAGGTTAAGGAAGCCTGAGT, the PBM binding z-score stood at 0.0317.

With CCTAGCAGGCCAATCTGGGTCACTAAAGGCTTGA, the PBM binding z-score is 0.915.

Take CCTTACGGGTCACTCCAGATTATAGCATCGGAGT: the PBM binding z-score was 4.16.

As for CGTCCAAGGTCAAGGTCAGTTAAAGAGACTCGAA, the PBM binding z-score amounted to 6.92.

As to CCTGCTGGGCCAAGGTCATTGATCAGTCAAAGCA, the PBM binding z-score is 3.79.

TCGAGTAGGTTACCAATGGGGCAGTCAGCTTTCT showed a PBM binding z-score of 1.29.

As to AGTCTAAGTTCACTAGGTAACGTAAGATTCAGCT, the PBM binding z-score came out at 3.35.

The sequence CAAACTAGGTGACGAAAGGTCAAAGTCGAATGAC yielded a PBM binding z-score of 6.2.

On to CCTTGTTGGTCAGGAGGTCACACACCGGATATGA, for which the PBM binding z-score was found to be 4.76.

Regarding ATCTCTAGGTAACAAGTCCAGTGAAAGAGAGGAC, the PBM binding z-score was 0.499.

GCTAGTTGGTCAGTAAAAGGTCACACATCGGTCG came in with a PBM binding z-score of 5.41.

In turn, GGAACGAGGGCGTTCGAGTTGATAGCATGGCGAT returned a PBM binding z-score of 0.0515.

For CTACCAAGGTGAACAACGTCGTTGATTACTATTC, the PBM binding z-score was 0.832.

With CGAACTAGGTCAGAACAGGACAGTGGAGGATGAT, the PBM binding z-score turned out to be 2.47.

As to GCTGCTAGGTCTACTGATGGTCAGCTAAAGCTCG, the PBM binding z-score was -0.238.

In turn, CAAACTAGGTCATGGTCAAAGTCGGTTTGTGCCA showed a PBM binding z-score of 3.83.

ATCGAAAGGCCGTGAGGTGAGTATACAGAAAGGC returned a PBM binding z-score of 1.47.
